Test results from PubChem BioAssay AID1159580 (chemical genetic matrix, 2015).
About 2,000 (36%) of roughly 5,500 compounds were called active. Roughly 18% stayed inconclusive and do not appear here. No stated cut-off is given here; in the data, active means normalized growth mostly below about 0.91 (no sharp cut-off); inconclusive means no clear call, values can overlap the other calls; inactive means mostly above about 0.92. The list shows a part of the results.

Assay: chemical genetic growth profiling, strain panel (AID 1159580);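 further: tested at 20 µM; growth read once vehicle control cultures reached saturation at 30 °C; 1 = growth at the plate median or of vehicle wells; lower values mean less growth of the strain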
Details: S. cerevisiae deletion strains, growth OD

Measured: normalized growth

COc1cc2occ(-c3ccccc3)c(=O)c2c(OC)c1C
active: locus YDL192W, strain arf1, active compounds read low 0.903 | locus YDR137W, strain rgp1, active compounds read low 0.765 | locus YDR318W, strain mcm21, active compounds read low 0.891 | locus YDR392W, strain spt3, active compounds read low 0.707 | locus YDR502C, strain sam2, active compounds read low 0.919 | locus YER167W, strain BCK2, active compounds read low 0.881 | locus YGL086W, strain mad1, active compounds read low 0.901 | locus YGR252W, strain gcn5, active compounds read low 0.707 | locus YHR079C, strain IRE1 (second series), active compounds read low 0.911 | locus YHR200W, strain rpn10, active compounds read low 0.905
inactive: locus YAL013W, strain DEP1, active compounds read low 0.947 | locus YAL021C, strain ccr4, active compounds read low 0.996 | locus YAL026C, strain drs2, active compounds read low 0.96 | locus YAL030W, strain snc1, active compounds read low 0.967 | locus YBL061C, strain skt5, active compounds read low 0.985 | locus YBR009C, strain hhf1, active compounds read low 0.978 | locus YBR021W, strain FUR4, active compounds read low 0.923 | locus YBR023C, strain chs3, active compounds read low 0.966 | locus YBR171W, strain sec66, active compounds read low 0.965 | locus YBR229C, strain ROT2, active compounds read low 0.959 | locus YBR231C, strain swc5, active compounds read low 0.966 | locus YBR279W, strain paf1, active compounds read low 0.992 | locus YCL011C, strain gbp2, active compounds read low 0.973 | locus YCL016C, strain dcc1, active compounds read low 0.968 | locus YCL029C, strain bik1, active compounds read low 0.933 | locus YCL061C, strain MRC1, active compounds read low 0.973 | locus YCL069W, strain vba3, active compounds read low 0.975 | locus YCR088W, strain abp1, active compounds read low 0.972 | locus YDL005C, strain med2, active compounds read low 1.02 | locus YDL035C, strain GPR1, active compounds read low 0.915 | locus YDL040C, strain nat1, active compounds read low 0.973 | locus YDL074C, strain BRE1, active compounds read low 0.817 | locus YDL101C, strain DUN1, active compounds read low 0.953 | locus YDL134C, strain PPH21, active compounds read low 0.963 | locus YDL185W, strain tfp1, active compounds read low 0.945 | locus YDR001C, strain nth1, active compounds read low 0.967 | locus YDR069C, strain doa4, active compounds read low 0.995 | locus YDR101C, strain arx1, active compounds read low 0.934 | locus YDR150W, strain NUM1, active compounds read low 0.963 | locus YDR159W, strain sac3, active compounds read low 0.98 | locus YDR162C, strain NBP2, active compounds read low 0.875 | locus YDR195W, strain ref2 1.1 | locus YDR297W, strain sur2, active compounds read low 0.974 | locus YDR334W, strain swr1, active compounds read low 0.968 | locus YDR335W, strain msn5, active compounds read low 0.991 | locus YDR388W, active compounds read low 0.935 | locus YEL003W, strain gim4, active compounds read low 0.978 | locus YEL037C, strain rad23, active compounds read low 0.977 | locus YEL061C, strain CIN8 (second series), active compounds read low 0.978 | locus YEL061C, strain CIN8, active compounds read low 0.968 | locus YER015W, strain faa2, active compounds read low 0.981 | locus YER016W, strain bim1, active compounds read low 0.97 | locus YER110C, active compounds read low 0.938 | locus YER111C, strain swi4, active compounds read low 1 | locus YER155C, strain BEM2 (second series), active compounds read low 0.886 | locus YER155C, strain BEM2, active compounds read low 0.961 | locus YFR010W, strain ubp6, active compounds read low 0.991 | locus YGL078C, strain dbp3, active compounds read low 0.975 | locus YGL167C, strain pmr1, active compounds read low 0.965 | locus YGL173C, strain kem1, active compounds read low 0.983 | locus YGL227W, strain vid30, active compounds read low 0.989 | locus YGL240W, strain doc1, active compounds read low 0.944 | locus YGL248W, strain PDE1, active compounds read low 0.961 | locus YGL253W, strain hxk2, active compounds read low 0.971 | locus YGR078C, strain PAC10, active compounds read low 0.932 | locus YGR135W, strain pre9, active compounds read low 0.918 | locus YGR229C, strain SMI1, active compounds read low 0.813 | locus YHR013C, strain ard1, active compounds read low 0.976 | locus YHR027C, strain rpn1, active compounds read low 0.989 | locus YHR030C, strain SLT2, active compounds read low 0.948 | locus YHR094C, strain hxt1, active compounds read low 0.956 | locus YHR129C, strain ARP1, active compounds read low 0.949 | locus YHR142W, strain chs7, active compounds read low 0.917 | locus YIL066C, strain RNR3, active compounds read low 0.874 | locus YIL073C, strain SPO22, active compounds read low 0.818 | locus YIL125W, strain kgd1, active compounds read low 0.955 | locus YIR030C, strain dcg1, active compounds read low 0.937 | locus YJL092W, strain hpr5, active compounds read low 0.977 | locus YJL095W, strain BCK1 (second series), active compounds read low 0.975 | locus YJL095W, strain BCK1, active compounds read low 0.847 | locus YJL115W, strain asf1, active compounds read low 0.998 | locus YJL129C, strain trk1, active compounds read low 0.891 | locus YJL134W, strain LCB3, active compounds read low 0.965 | locus YJL154C, strain vps35, active compounds read low 0.99 | locus YJL164C, strain tpk1, active compounds read low 0.937 | locus YJL166W, strain qcr8, active compounds read low 0.975 | locus YJL168C, strain set2, active compounds read low 0.946 | locus YJL187C, strain SWE1 (second series), active compounds read low 0.934 | locus YJL187C, strain SWE1, active compounds read low 0.976
